Records with an inconclusive call do not appear. A number with no mark means an inactive call. Calls of active or inactive are those of the source. Calls come from the whole dose curve; as a rule, active = well fitted inhibition curve with a large enough effect; inconclusive = small, poorly fitted or top-dose-only effect; inactive = flat fitted curve, though single readings scatter. Where a SMILES comes first, the peptide text is derived from it. The star is where a group is joined. AFC = O=c1cc(C(F)(F)F)c2ccc(N*)cc2o1

Assay [1] addresses Calcium and integrin-binding protein 1 (Homo sapiens) (UniProt Q99828). Put plainly: Primary qHTS for Identification of Calcium Integrin Binding Protein 1 (CIB1) Competitor (AID 1508620).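 Note: GST tagged CIB1 binding a fluorescein labelled alphaIIb integrin peptide tracer; top concentration of the series differs between compounds.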 Summed up:
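CIB1-GST (1 uM final) and compound incubated 15 min at room temperature before adding FITC-alphaIIb peptide tracer (100 nM final). Competition for binding read by fluorescence polarization (ex 480, em 540) after another 15 min at room temperature.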
(In qHTS, concentration-response curves come from the screen itself.)

A short description of assay [2]: Primary qHTS for inhibitors of nuclear receptor binding SET domain protein 2 (NSD2) in an isogenic RCH-ACV NSD2 p.E1099K mutant (9B) (AID 1645876). Note: nearly all actives have a fitted effect of over 70% in size. Note: potency is the fitted concentration of half-maximal effect.
% is set by controls: 0 for no effect and ±100 for the full control effect.

Calcium and integrin-binding protein 1 (Homo sapiens), sequence (Q99828 whole entry, looked up): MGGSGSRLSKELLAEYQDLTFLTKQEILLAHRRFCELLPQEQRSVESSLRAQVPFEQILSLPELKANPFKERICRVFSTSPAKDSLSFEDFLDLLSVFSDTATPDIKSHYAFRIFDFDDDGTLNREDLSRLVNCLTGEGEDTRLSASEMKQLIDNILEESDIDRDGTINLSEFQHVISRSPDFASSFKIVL

On to `C[C@@H]1C(=O)O[C@H](C)[C@H]1CC(=O)[C@](C)(O)[C@H]1CC[C@@]2(O)C3=CC(=O)[C@@H]4C[C@@H](O)[C@@H](O)C[C@]4(C)C3CC[C@]12C` (some centres not stated), for which the Potency entry in assay [1] and in assay [2] was “inactive” throughout.

As for `C[C@@H]1CC[C@]2(C(=O)O)CC[C@]3(C)C(=CCC4[C@@]5(C)CC[C@H](O)C(C)(C)C5C(O)C[C@]43C)[C@@H]2[C@]1(C)O` (some centres not stated), the Potency result in assay [1] and in assay [2] was “inactive” in each case.

Regarding `N=c1nc2n(cc1F)C1OC(CO)C(O)C1O2` (configuration not stated), in assay [1], the Potency result is “inactive”. Moreover, the Potency in assay [2] was 57.8 nM (active).

As for `C[C@@]1(O)[C@H](O)[C@@H](CO)O[C@H]1n1ccc(N)nc1=O`, the Potency entry in assay [1] was “inactive”. In addition, the Potency in assay [2] is 20500 nM (active).

`COc1c/c(=C2\C=c3ccccc3=N2)[nH]/c1=C\c1[nH]c(C)cc1C`: the Potency result in assay [1] was “inactive”. In assay [2], the Potency was 5780 nM (active).

Regarding `COc1ccc(/C=C/C(=O)O[C@@H]2[C@@H](O)[C@@H](O)[C@H](O[C@@H]3C=C(CO)[C@H]4[C@H](O[C@@H]5O[C@H](CO)[C@@H](O)[C@H](O)[C@H]5O)OC=C[C@H]43)O[C@H]2C)cc1O`, the Potency entry in assay [1] and in assay [2] was “inactive” each time.

As for `C=C(CO)C12OC1C1(C)C(=CC2=O)C(O)C(O)CC1C` (configuration not stated), the Potency entry in assay [1] and in assay [2] was “inactive” in each case.

As for `COC(=O)C1=CO[C@@H](O[C@@H]2O[C@H](CO)[C@@H](O)[C@H](O)[C@H]2O)C2C1C(=O)C[C@H]2C` (some centres not stated), the Potency entry in assay [1] and in assay [2] was “inactive” throughout.

Take `C[C@@H]1CC[C@@]2(OC1)O[C@H]1C[C@H]3[C@@H]4CC=C5C[C@@H](O)CC[C@]5(C)[C@H]4CC[C@]3(C)[C@H]1[C@@H]2C`: the Potency result in assay [1] and in assay [2] was “inactive” in each case.

Regarding `CC1=C(/C=C/C(C)=C\C=C\C(C)=C/C(=O)O)C(C)(C)CCC1`, the Potency entry in assay [1] and in assay [2] was “inactive” each time.

For `C[C@H]1CC[C@@H]2N(C1)C[C@@H]1[C@H]([C@@H](O)[C@H](O)[C@]3(O)[C@H]1C[C@@]14OC5(O)[C@@H](C[C@@H](O)[C@@H]31)[C@]4(C)CC[C@@H]5O)[C@]2(C)O`, the Potency result in assay [1] and in assay [2] was “inactive” each time.

As for `CC(C)(O)/C=C/CC(C)(O)C1C(O)CC2(C)C3CCC4C(C)(C)C(=O)CCC4(C)C3CCC12C` (configuration not stated), the Potency result in assay [1] and in assay [2] was “inactive” each time.

With `Cc1ccc(C(=O)N(CCCN)C(c2nc3cc(Cl)ccc3c(=O)n2Cc2ccccc2)C(C)C)cc1` (configuration not stated), the Potency entry in assay [1] was “inactive”. In addition, the Potency in assay [2] was 5.8 nM (active).

`C=CC(C)(C)c1[nH]c2ccccc2c1C[C@@H]1NC(=O)[C@H](Cc2c[nH]c3ccccc23)NC1=O`: the Potency entry in assay [1] and in assay [2] was “inactive” throughout.

`CC(=O)O[C@@H]1C[C@H](O)[C@@]23CO[C@H](O)[C@]1(C)C2C[C@@H](O)[C@]1(C)C3C(=O)[C@H](OC(C)=O)[C@@]2(C)[C@H](c3ccoc3)C[C@H]3O[C@]321` (some centres not stated): in assay [1], the Potency entry is “inactive”. In addition, the Potency in assay [2] is 34.2 nM (active).

For the compound `CC(=O)N[C@@H](Cc1c[nH]c2ccccc12)C(=O)N[C@@H](CCC(=O)O)C(=O)N[C@@H](Cc1cnc[nH]1)C(=O)N[C@@H](CC(=O)O)C(=O)Nc1ccc2c(C(F)(F)F)cc(=O)oc2c1` (Ac-WEHD-{AFC}), the Potency entry in assay [1] and in assay [2] was “inactive” throughout.

In the case of `C/C(=C\C=C\C(C)C1CCC2(C)C3CCC4C(C)(C)C(=O)CCC45CC35CCC12C)C(=O)O` (configuration not stated), the Potency entry in assay [1] and in assay [2] was “inactive” throughout.

For the compound `CC(C)C[C@H](CC(=O)NO)C(=O)N[C@@H](Cc1ccc2ccccc2c1)C(=O)N[C@@H](C)C(=O)NCCN`, the Potency entry in assay [1] and in assay [2] was “inactive” in each case.

For the compound `C[C@@H]1CC[C@]2(C(=O)O[C@@H]3O[C@H](CO)[C@@H](O)[C@H](O)[C@H]3O)CC[C@]3(C)C(=CCC4[C@@]5(C)C[C@@H](O)[C@H](O)[C@@](C)(C(=O)O[C@H]6[C@H](O)C[C@@]7(C)C(CC[C@]8(C)C7CC=C7[C@H]9[C@](C(=O)O[C@@H]%10O[C@H](CO)[C@@H](O)[C@H](O)[C@H]%10O)(CC[C@@H](C)[C@@]9(C)O)CC[C@]78C)[C@@]6(CO)C(=O)O)C5CC[C@]43C)[C@@H]2[C@]1(C)O` (some centres not stated), the activity change, negative = inhibition in assay [1] was 3.8% [at 12.4 µM]. The outcome in assay [2] was “inactive [at 9.23 µM]”.

Regarding `C#CC[C@H](c1nc2cc(Cl)ccc2c(=O)n1Nc1ccccc1)N(CCCN)C(=O)c1cccc(Cl)c1F`, in assay [1], the Potency result is “inactive”. In addition, in assay [2], the Potency was 372 nM (active).

Take `CN[C@H](CC(C)C)C(=O)N[C@H]1C(=O)N[C@@H](CC(N)=O)C(=O)N[C@H]2C(=O)N[C@H]3C(=O)N[C@H](C(=O)N[C@H](C(=O)O)c4cc(O)cc(O)c4-c4cc3ccc4O)[C@H](O[C@H]3C[C@](C)(N)[C@@H](O)[C@H](C)O3)c3ccc(c(Cl)c3)Oc3cc2cc(c3O[C@@H]2O[C@H](CO)[C@@H](O)[C@H](O)[C@H]2O[C@H]2C[C@](C)(NCc3ccc(-c4ccc(Cl)cc4)cc3)[C@@H](O)[C@H](C)O2)Oc2ccc(cc2Cl)[C@H]1O`: the Potency entry in assay [1] and in assay [2] was “inactive” in each case.

The values above are taken from PubChem BioAssay (NCATS).
